Test results: PubChem BioAssay (EPA / NIEHS)
Calls of active or inactive are those of the source. The calls were made as follows: active = hit-call score of the fitted dose curve at least 0.9, where 1 is the maximum; inactive = score below 0.9.

Legend:
Conditions in all cases: mRNA level, 48 h; actives raise or lower the signal
[1] = read-out: Heat shock 70 kDa protein 1 (HSPA1A), gene 3303; assay: LTEA_HepaRG_HSPA1A: Life Technologies and Expression Analysis (LTEA) Assay for Heat shock 70 kDa protein 1 (HSPA1A) using HepaRG (AID 2283502)
Method in brief: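 HSPA1A induction in human HepaRG liver cells is measured after 48 h of chemical treatment (100 uM maximum, 0.5% DMSO vehicle). Expression comes from qRT-PCR normalized to endogenous controls.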

[2] = read-out: Hypoxia-inducible factor 1-alpha (Homo sapiens) (UniProt Q16665); assay: LTEA_HepaRG_HIF1A: Life Technologies and Expression Analysis (LTEA) Assay for Hypoxia-inducible factor 1 (HIF1A) Trancription factor using HepaRG (AID 2283503)
Method in brief: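 HepaRG, 48 h exposure, 8-pt half-log series from 100 uM, 0.5% DMSO vehicle, duplicates. Readout: HIF1A transcript by qRT-PCR (Fluidigm array), housekeeping-normalised. Bidirectional curve fit vs DMSO baseline.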

[3] = read-out: 3-Hydroxy-3-Methylglutaryl-CoA Synthase 2 (HMGCS2), HMGCS2 (gene 3158); assay: LTEA_HepaRG_HMGCS2: Life Technologies and Expression Analysis (LTEA) Assay for 3-Hydroxy-3-Methylglutaryl-CoA Synthase 2 (HMGCS2) using HepaRG (AID 2283504)
Method in brief: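 HepaRG, plated 48 h then switched to serum-free induction media; cmpd 8-pt, max 100 uM, 1/2-log, 0.5% DMSO, n=2, 48 h. HMGCS2 mRNA by Fluidigm TaqMan qRT-PCR, ACTB/GAPDH/POLR2A norm; bidirectional fit vs DMSO.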

[4] = read-out: HGF (gene 3082); assay: LTEA_HepaRG_HGF: Life Technologies and Expression Analysis (LTEA) Assay for Hepatocyte Growth Facto (HGF) using HepaRG (AID 2283505)
Method in brief: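 Read-out is HGF transcript level by qRT-PCR, normalized to three housekeeping genes, fitted bidirectionally against 0.5% DMSO vehicle. Human HepaRG cells received test chemicals for 48 h at up to 100 uM.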

[5] = read-out: Insulin Like Growth Factor 1 (IGF1), IGF1 (gene 3479); assay: LTEA_HepaRG_IGF1: Life Technologies and Expression Analysis (LTEA) Assay for Insulin Like Growth Factor 1 (IGF1) using HepaRG (AID 2283506)
Method in brief: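 Using human HepaRG liver cells, IGF1 transcript induction or suppression is measured 48 h after dosing across eight concentrations capped at 100 uM. Values derive from bidirectional concentration-response fitting with DMSO as baseline.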

[6] = read-out: Intercellular Adhesion Molecule 1 (ICAM1), ICAM1 (gene 3383); assay: LTEA_HepaRG_ICAM1: Life Technologies and Expression Analysis (LTEA) Assay for Intercellular Adhesion Molecule 1 (ICAM1) using HepaRG (AID 2283507)
Method in brief: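 Readout is qRT-PCR mRNA level, normalized to three housekeeping genes and fitted bidirectionally against 0.5% DMSO vehicle. Human HepaRG cultures received compound for 48 h, top concentration 100 uM with half-log dilutions.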

[7] = read-out: Insulin-like growth factor-binding protein 1 (IGFBP1), IGFBP1 (gene 3484); assay: LTEA_HepaRG_IGFBP1: Life Technologies and Expression Analysis (LTEA) Assay for Insulin-like growth factor-binding protein 1 (IGFBP1) using HepaRG (AID 2283508)
Method in brief: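 Thawed HepaRG cells are plated for 48 h, switched to serum-free induction medium, then dosed in duplicate for another 48 h (100 uM top, half-log steps). Lysates in RLT go to qRT-PCR, and gain or loss of signal is fitted relative to vehicle.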

[8] = read-out: Interleukin 6 (IL6), IL6 (gene 3569); assay: LTEA_HepaRG_IL6: Life Technologies and Expression Analysis (LTEA) Assay for Interleukin 6 (IL6) using HepaRG (AID 2283509)
Method in brief: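 Differentiated human HepaRG cells, plated 48 h then switched to serum-free induction medium, were exposed in duplicate for 48 h to eight half-log concentrations up to 100 uM in 0.5% DMSO. IL6 mRNA measured by qRT-PCR, normalized to ACTB/GAPDH/POLR2A.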

[9] = read-out: Interleukin 6 Receptor (IL6R), IL6R (gene 3570); assay: LTEA_HepaRG_IL6R: Life Technologies and Expression Analysis (LTEA) Assay for Interleukin 6 Receptor (IL6R) using HepaRG (AID 2283510);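 as to AC50: TaqMan qRT-PCR signal normalized to ACTB GAPDH and POLR2A housekeeping genes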
Method in brief: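 Concentration-response in human liver HepaRG cells: eight concentrations from 100 uM downward by half-logs, 48 h exposure, 0.5% DMSO vehicle. IL6R mRNA change measured by qRT-PCR and fitted in both directions relative to vehicle.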

[10] = read-out: Potassium channel subfamily K member 1 (KCNK1), KCNK1 (gene 3775); assay: LTEA_HepaRG_KCNK1: Life Technologies and Expression Analysis (LTEA) Assay for Potassium channel subfamily K member 1 (KCNK1) using HepaRG (AID 2283511)
Method in brief: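 Differentiated human HepaRG cells in serum-free induction medium were exposed in duplicate for 48 h to 8 half-log concentrations up to 100 uM in 0.5% DMSO. KCNK1 mRNA was measured by TaqMan qRT-PCR, normalized to ACTB, GAPDH and POLR2A, and fitted bidirectionally versus DMSO.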

[11] = read-out: Keratin 19 (KRT19), KRT19 (gene 3880); assay: LTEA_HepaRG_KRT19: Life Technologies and Expression Analysis (LTEA) Assay for Keratin 19 (KRT19) using HepaRG (AID 2283512)
Method in brief: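 KRT19 transcript levels, measured by Fluidigm qRT-PCR against three housekeeping genes, are fitted for gain or loss of signal relative to DMSO. Human HepaRG cells receive test chemicals (top 100 uM, half-log steps, 0.5% DMSO) for 48 hours.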

[12] = read-out: JUN Transcription Factor, JUN (gene 3725); assay: LTEA_HepaRG_JUN: Life Technologies and Expression Analysis (LTEA) Assay for JUN Transcription Factor using HepaRG (AID 2283513)
Method in brief: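 Human HepaRG liver cells receive test chemicals in 0.5% DMSO for 48 h across an eight-point range topping at 100 uM. Expression changes in JUN are scored in both directions against the DMSO vehicle.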

[13] = read-out: Lipase C (LIPC), LIPC (gene 3990); assay: LTEA_HepaRG_LIPC: Life Technologies and Expression Analysis (LTEA) Assay for Lipase C (LIPC) using HepaRG (AID 2283514)
Method in brief: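 Differentiated human HepaRG cells in serum-free induction medium were exposed in duplicate for 48 h to eight concentrations (top 100 uM, half-log steps, 0.5% DMSO). LIPC mRNA was quantified by TaqMan qRT-PCR, normalized to ACTB, GAPDH and POLR2A, with bidirectional fitting versus DMSO.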

[14] = read-out: Lipoprotein lipase (LPL), LPL (gene 4023); assay: LTEA_HepaRG_LPL: Life Technologies and Expression Analysis (LTEA) Assay for Lipoprotein lipase (LPL) using HepaRG (AID 2283515)
Method in brief: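 Differentiated human HepaRG cells in serum-free induction medium were exposed in duplicate for 48 h to eight half-log concentrations (top 100 uM) in 0.5% DMSO. LPL mRNA was quantified by TaqMan qRT-PCR, normalized to ACTB, GAPDH and POLR2A.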

[15] = read-out: MicroRNA 122 (MIR122), gene 406906; assay: LTEA_HepaRG_MIR122: Life Technologies and Expression Analysis (LTEA) Assay for MicroRNA 122 (MIR122) using HepaRG (AID 2283516); also: the transcript read is the microRNA miR-122
Method in brief: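 HepaRG, 48 h exposure, 8-pt half-log from 100 uM, 0.5% DMSO; TaqMan qRT-PCR; bidirectional fit vs DMSO.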

[16] = read-out: matrix metalloproteinase-10 (MMP10), MMP10 (gene 4319); assay: LTEA_HepaRG_MMP10: Life Technologies and Expression Analysis (LTEA) Assay for matrix metalloproteinase-10 (MMP10) using HepaRG (AID 2283517)
Method in brief: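 HepaRG, collagen I, ~100,000 cells/well; serum-free induction medium; 48 h exposure, duplicate, 8-pt half-log to 100 uM, 0.5% DMSO. Readout: TaqMan qRT-PCR, normalized to ACTB/GAPDH/POLR2A; bidirectional fit vs DMSO.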

[17] = read-out: MYC, MYC (gene 4609); assay: LTEA_HepaRG_MYC: Life Technologies and Expression Analysis (LTEA) Assay for MYC using HepaRG (AID 2283518)
Method in brief: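 HepaRG, ~100,000 cells/well, collagen I; 48 h plating; serum-free induction medium; 48 h dosing, duplicate, 100 uM top, half-log, 0.5% DMSO; total RNA → qRT-PCR MYC; gain/loss fit vs DMSO.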

[18] = read-out: matrix metalloproteinase-3 (MMP3), MMP3 (gene 4314); assay: LTEA_HepaRG_MMP3: Life Technologies and Expression Analysis (LTEA) Assay for matrix metalloproteinase-3 (MMP3) using HepaRG (AID 2283519)
Method in brief: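 Differentiated human HepaRG cells, plated 48 h on collagen I, were exposed in duplicate for 48 h in serum-free induction medium to eight half-log concentrations up to 100 uM in 0.5% DMSO. MMP3 mRNA was quantified by TaqMan qRT-PCR, normalised to ACTB, GAPDH and POLR2A.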

[19] = read-out: Paternally Expressed 10 (PEG10), PEG10 (gene 23089); assay: LTEA_HepaRG_PEG10: Life Technologies and Expression Analysis (LTEA) Assay for Paternally Expressed 10 (PEG10) using HepaRG (AID 2283520);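 as to AC50: PEG10 transcript by qRT-PCR normalised to ACTB GAPDH and POLR2A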
Method in brief: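 Chemicals tested on HepaRG cells for 48 h, highest concentration 100 uM. PEG10 expression assessed by qRT-PCR relative to DMSO control.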

[20] = read-out: Nuclear factor NF-kappa-B p105 subunit (Homo sapiens) (UniProt P19838); assay: LTEA_HepaRG_NFKB1: Life Technologies and Expression Analysis (LTEA) Assay for Nuclear Factor Kappa B Subunit 1 (NFKB1) using HepaRG (AID 2283521);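 as to outcome: TaqMan qRT-PCR transcript normalised to ACTB GAPDH and POLR2A housekeeping genes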
Method in brief: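 Differentiated human HepaRG cells were exposed for 48 h in serum-free induction medium to eight concentrations (top 100 uM, half-log steps, 0.5% DMSO), in duplicate. NFKB1 mRNA was measured by TaqMan qRT-PCR, normalized to ACTB/GAPDH/POLR2A, and fitted bidirectionally against DMSO.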

Hypoxia-inducible factor 1-alpha (Homo sapiens), sequence (Q16665 whole entry, looked up): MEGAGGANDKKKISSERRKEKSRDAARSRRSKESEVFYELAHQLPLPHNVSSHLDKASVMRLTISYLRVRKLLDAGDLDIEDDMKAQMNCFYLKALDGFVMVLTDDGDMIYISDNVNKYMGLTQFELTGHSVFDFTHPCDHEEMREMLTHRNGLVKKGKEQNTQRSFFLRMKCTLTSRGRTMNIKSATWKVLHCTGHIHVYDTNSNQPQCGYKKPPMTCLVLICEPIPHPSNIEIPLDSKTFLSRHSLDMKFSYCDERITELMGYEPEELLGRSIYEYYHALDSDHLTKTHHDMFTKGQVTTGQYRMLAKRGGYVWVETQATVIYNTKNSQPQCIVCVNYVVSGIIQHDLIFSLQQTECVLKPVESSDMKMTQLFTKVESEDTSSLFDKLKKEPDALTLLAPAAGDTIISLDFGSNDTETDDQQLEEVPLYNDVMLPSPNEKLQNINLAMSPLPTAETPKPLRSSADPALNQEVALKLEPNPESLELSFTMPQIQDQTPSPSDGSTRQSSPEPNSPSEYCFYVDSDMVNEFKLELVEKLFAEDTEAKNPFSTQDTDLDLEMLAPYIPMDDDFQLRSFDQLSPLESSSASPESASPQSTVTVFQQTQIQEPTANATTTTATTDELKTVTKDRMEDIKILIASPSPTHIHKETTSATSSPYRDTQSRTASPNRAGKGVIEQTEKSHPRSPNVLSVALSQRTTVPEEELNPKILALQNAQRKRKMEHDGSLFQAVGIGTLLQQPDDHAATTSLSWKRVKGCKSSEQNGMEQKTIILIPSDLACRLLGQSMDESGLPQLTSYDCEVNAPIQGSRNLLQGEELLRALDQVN
Nuclear factor NF-kappa-B p105 subunit (Homo sapiens), sequence (P19838 whole entry, looked up): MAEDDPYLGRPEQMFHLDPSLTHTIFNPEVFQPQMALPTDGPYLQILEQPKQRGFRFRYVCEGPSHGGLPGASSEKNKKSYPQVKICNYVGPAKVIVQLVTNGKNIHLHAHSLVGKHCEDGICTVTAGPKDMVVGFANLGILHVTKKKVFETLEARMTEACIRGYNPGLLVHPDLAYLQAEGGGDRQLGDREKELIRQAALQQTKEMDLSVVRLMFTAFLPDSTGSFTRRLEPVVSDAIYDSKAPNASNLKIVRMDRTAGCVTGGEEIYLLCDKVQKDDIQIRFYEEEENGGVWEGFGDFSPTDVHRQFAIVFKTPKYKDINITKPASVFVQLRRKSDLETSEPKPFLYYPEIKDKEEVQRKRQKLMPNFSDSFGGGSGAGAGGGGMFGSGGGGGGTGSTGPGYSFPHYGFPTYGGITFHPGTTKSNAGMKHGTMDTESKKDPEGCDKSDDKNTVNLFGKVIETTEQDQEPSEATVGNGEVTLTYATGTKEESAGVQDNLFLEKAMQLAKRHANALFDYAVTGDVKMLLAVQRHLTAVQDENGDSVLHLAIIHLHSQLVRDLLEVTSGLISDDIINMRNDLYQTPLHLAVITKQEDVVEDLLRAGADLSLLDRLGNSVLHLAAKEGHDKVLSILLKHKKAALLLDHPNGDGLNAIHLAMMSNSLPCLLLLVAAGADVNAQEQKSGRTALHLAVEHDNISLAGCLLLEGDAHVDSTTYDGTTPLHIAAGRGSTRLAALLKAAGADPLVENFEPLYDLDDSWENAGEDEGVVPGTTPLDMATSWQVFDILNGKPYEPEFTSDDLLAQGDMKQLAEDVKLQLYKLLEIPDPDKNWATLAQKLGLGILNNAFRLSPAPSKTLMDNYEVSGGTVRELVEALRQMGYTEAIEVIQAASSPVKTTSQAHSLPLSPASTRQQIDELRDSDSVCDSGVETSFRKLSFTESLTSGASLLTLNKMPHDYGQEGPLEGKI

## CCCCCCCCN(C)CCCCCCCC
[1]
  outcome: inactive
[2]
  outcome: inactive
[3]
  outcome: inactive
[4]
  outcome: inactive
[5]
  outcome: inactive
[6]
  outcome: inactive
[7]
  outcome: inactive
[8]
  outcome: inactive
[9]
  outcome: inactive
[10]
  outcome: inactive
[11]
  outcome: inactive
[12]
  outcome: inactive
[13]
  outcome: inactive
[14]
  outcome: inactive
[15]
  outcome: inactive
[16]
  outcome: inactive
[17]
  outcome: inactive
[18]
  outcome: inactive
[19]
  outcome: inactive
[20]
  outcome: inactive

## CN(C)c1ccc(C(=C2C=CC(=[N+](C)C)C=C2)c2ccc(N(C)C)cc2)cc1
[2]
  AC50: 44.3 µM (active)
[3]
  AC50: 3.66 µM (active)
[4]
  outcome: inactive
[5]
  AC50: 1.44 µM (active)
[6]
  AC50: 73.1 µM (active)
[7]
  AC50: 3.64 µM (active)
[8]
  AC50: 6.98 µM (active)
[9]
  AC50: 12.5 µM (active)
[10]
  AC50: 5.1 µM (active)
[11]
  AC50: 4.74 µM (active)
[12]
  AC50: 89.2 µM (active)
[13]
  AC50: 3.01 µM (active)
[14]
  AC50: 36 µM (active)
[15]
  AC50: 6.78 µM (active)
[16]
  AC50: 8.54 µM (active)
[17]
  AC50: 12 µM (active)
[18]
  AC50: 9.34 µM (active)
[19]
  AC50: 6.63 µM (active)

## CN1C(=O)N(c2ccccc2Br)Cc2cnc(Nc3ccc4c(c3)OCC(CO)O4)nc21 (stereo not drawn)
[1]
  AC50: 92.4 µM (active)
[2]
  AC50: 1.33 µM (active)
[3]
  AC50: 75.4 µM (active)
[4]
  outcome: inactive
[5]
  AC50: 32.7 µM (active)
[6]
  outcome: inactive
[7]
  AC50: 62.3 µM (active)
[8]
  AC50: 11.6 µM (active)
[9]
  outcome: inactive
[10]
  outcome: inactive
[11]
  AC50: 6.5 µM (active)
[12]
  AC50: 12.1 µM (active)
[13]
  AC50: 71.8 µM (active)
[14]
  AC50: 31.8 µM (active)
[15]
  AC50: 63.2 µM (active)
[16]
  outcome: inactive
[17]
  outcome: inactive
[18]
  outcome: inactive
[19]
  outcome: inactive
[20]
  AC50: 19.5 µM (active)
